Out of some 1,200 compounds screened, about 950 (79%) were called active. So high a share suggests a set chosen from earlier hits. The list is a sample of the results. Results with a measured potency or affinity are listed apart. Unmarked numbers belong to inactive results.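 The calls were made as follows: active = signal rises and fitted curve reaches 40% activity at or below the top valid tested dose, in every replicate test; inconclusive = replicate tests give mixed calls; inactive = the rest, including activity in the opposite direction.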

The nature of this test: Bmi1-luciferase reporter activators in mESC, dose response, esBAF inhibitor project, mouse embryonic stem cells, cherry-pick (AID 651717).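 Also: luciferase knocked into Bmi1 locus with EF-1a renilla as cell number control; rising ratio signals esBAF inhibition which derepresses Bmi1.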 The following applies: firefly/renilla ratio, 24 h, active compounds read high; at 35 µM unless noted.
Consider `O=C(O)C/C(=C\c1cc(Br)cs1)c1nc2ccccc2o1`, for which the max activity was 31.8%.

In the case of `Cc1cccc(N2CCN(C(=O)c3ccc4nc(N5CCCCC5)sc4c3)CC2)c1C`, the max activity is -28.5%.

`O=C(CSc1nnc(Nc2ccccc2F)s1)Nc1cccc(S(=O)(=O)N2CCCCC2)c1`: the max activity is 20.6% [at 16 µM].

As for `C[C@H](CO)N1C[C@H](C)[C@@H](CN(C)Cc2ccncc2)Oc2c(NC(=O)Nc3ccc4c(c3)OCO4)cccc2C1=O`, the max activity was 39.5% [at 0.26 µM].

Regarding `O=C1CCC[C@@H]2C[C@@]3(C[C@@H]4CCN1[C@H]24)Nc1cc(Cl)c(Cl)cc1NC3=NCc1ccccc1`, the max activity was 15.2% [at 4.2 µM].

With `CCCCC(=O)c1c(O)c2ccccc2oc1=O`, the max activity is 28.9%.

Consider `O=C(Nc1ccc(F)c(Cl)c1)c1ccccc1NC(=O)C1CCCCC1C(=O)O` (stereo not drawn), for which the max activity was 26.5%.

With `O=C(O)CCN1C(=O)/C(=C\c2cccc(OCC(=O)Nc3ccc(Cl)cc3)c2)SC1=S`, the max activity was 38%.

For the molecule `O=S(=O)(/N=C(/Nc1nc2ccccc2s1)c1ccccc1)c1ccccc1`, the max activity was 34.6% [at 16 µM].

On to `Clc1ccc(CSc2ncn(-c3ccccc3)n2)cc1`, for which the max activity was 27%.

As to `Cc1cc(C)n2nc(SCc3nnc(SCc4ccccc4C)s3)nc2n1`, the max activity is 26.5%.

For the molecule `CN(C)Cc1c(O)ccc2c(=O)c(-c3ccc(Cl)cc3)coc12`, the max activity is 24.4%.

As for `C[C@H](CO)N1C[C@H](C)[C@@H](CN(C)C(=O)Nc2ccc3c(c2)OCO3)Oc2c(NS(=O)(=O)c3cn(C)cn3)cccc2C1=O`, the max activity was 30.6%.

Take `COc1ccc2c(c1OC)C(=O)OC2Nc1nc(-c2cc3cc([N+](=O)[O-])ccc3oc2=O)cs1` (stereo not drawn): the max activity is 38.4%.

With `O=C(NN=C1CCCC1)c1ccccc1O`, the max activity is 17.2% [at 4.2 µM].

Regarding `CCOc1ccc(/C=N/NC(=O)c2ccccc2O)cc1CN1CC2CC(C1)c1cccc(=O)n1C2` (stereo not drawn), the max activity was 21.1% [at 16 µM].

In the case of `C[C@H](CO)N1C[C@H](C)[C@H](CN(C)C(=O)Nc2ccccc2)OCCCC[C@H](C)Oc2ccc(NC(=O)Nc3ccc4c(c3)OCO4)cc2C1=O`, the max activity is -15.5% [at 0.26 µM].

Regarding `COc1ccc(-c2noc(C3CCCN(C(=O)Nc4ccccc4)C3)n2)cc1` (stereo not drawn), the max activity is 16.1%.

As for `C[C@H]1CN([C@@H](C)CO)C(=O)c2cc(NC(=O)Cc3ccccc3)ccc2O[C@H]1CN(C)C(=O)Nc1ccc2c(c1)OCO2`, the max activity was 21% [at 0.5 µM].

As to `CN(C)c1ccc(C(=O)Nc2cccc(S(=O)(=O)NC3=NCCCCC3)c2)cc1`, the max activity is 11.6% [at 16 µM].

On to `CCOC(=O)C1CCN(Cc2nc3ccc([N+](=O)[O-])cc3c(=O)n2-c2ccc(OC)cc2OC)CC1`, for which the max activity is 8.71% [at 4.2 µM].

For `COc1ccc(CCC(=O)N/N=C/c2ccc3c(c2)OCO3)cc1`, the max activity is 7.2%.

For `COc1ccc(NC(=O)Nc2cccc3c2O[C@@H](CN(C)C(=O)Nc2cccc4ccccc24)[C@H](C)CN([C@@H](C)CO)C3=O)cc1`, the max activity is 22.8%.

With `O=C(Nc1cccc(F)c1)Nc1cccc(Cl)c1`, the max activity was 39.5% [at 16 µM].

Consider `C[C@H]1CN([C@@H](C)CO)C(=O)c2cc(NS(=O)(=O)c3ccc(F)cc3)ccc2O[C@@H]1CN(C)C(=O)Nc1ccc2c(c1)OCO2`, for which the max activity is 3.44% [at 4.2 µM].

Consider `C[C@H]1CCCCO[C@H](CN(C)C(=O)NC2CCCCC2)[C@@H](C)CN([C@@H](C)CO)C(=O)c2cc(NC(=O)Nc3ccc4c(c3)OCO4)ccc2O1`, for which the max activity is 10.1%.

As to `C[C@H](CO)N1C[C@H](C)[C@H](CN(C)C(=O)NC2CCCCC2)OCCCC[C@H](C)Oc2ccc(NC(=O)Nc3ccc4c(c3)OCO4)cc2C1=O`, the max activity was 27%.

`Cc1c(Cl)cccc1N1C(=O)CC(N(O)c2ccccc2)C1=O` (stereo not drawn): the max activity is 13.3%.

On to `Cc1ccc(S(=O)(=O)Nc2cccc3c2O[C@H](CN(C)C(=O)Nc2ccc4c(c2)OCO4)[C@@H](C)CN([C@H](C)CO)C3=O)cc1`, for which the max activity is -41% [at 16 µM].

In the case of `O=C(OCc1ccccc1)N1CCC2CC1c1ccc(/C=C/CCCCl)cc12` (stereo not drawn), the max activity is -25.2% [at 16 µM].

Turning to `C[C@H]1CN([C@@H](C)CO)C(=O)c2cccc(NC(=O)Nc3ccccc3)c2O[C@@H]1CN(C)C(=O)Nc1ccc2c(c1)OCO2`, the max activity is -6.52%.

In the case of `C[C@@H]1CN([C@@H](C)CO)C(=O)c2cccc(NC(=O)Nc3ccccc3)c2O[C@H]1CN(C)C(=O)Nc1ccc2c(c1)OCO2`, the max activity is -14.4%.

In the case of `Cc1ccc(S(=O)(=O)Nc2cccc3c2O[C@@H](CN(C)C(=O)Nc2ccc4c(c2)OCO4)[C@H](C)CN([C@@H](C)CO)C3=O)cc1`, the max activity is -16.1%.

For `C[C@@H]1CN([C@H](C)CO)C(=O)c2cccc(NC(=O)Nc3ccc4c(c3)OCO4)c2O[C@H]1CN(C)Cc1ccccc1`, the max activity is 36.6% [at 0.26 µM].

Consider `CO[C@@H]1CN(C)C(=O)c2ccc(NC(=O)Nc3cccc(F)c3)cc2OC[C@@H](C)N(C(=O)Nc2c(C)noc2C)C[C@H]1C`, for which the max activity was 7.7% [at 0.56 µM].

As to `O=C(NCc1cccs1)c1cc2c(s1)-c1ccccc1OC2`, the max activity is 20.6% [at 8 µM].

Consider `CCCOc1c(Br)cc(C2C3=C(CCCC3=O)N(CC)C3=C2C(=O)CCC3)cc1OC`, for which the max activity was -53.8% [at 16 µM].

With `Cc1ccc(CN2CN(S(=O)(=O)c3cccs3)c3nc4ccccc4nc32)cc1`, the max activity was -38.8%.

With `O=C(O)c1ccc(NCc2cccnc2)cc1`, the max activity was 12.2%.

`C[C@@H]1CN([C@@H](C)CO)C(=O)c2c(c3ccccc3n2C)-c2ccccc2CO[C@@H]1CN(C)C(=O)Nc1ccc2c(c1)OCO2`: the max activity was -11.1%.

On to `C[C@@H]1CCCCO[C@@H](CN(C)S(=O)(=O)c2cn(C)cn2)[C@@H](C)CN([C@@H](C)CO)C(=O)c2cc(NC(=O)Nc3ccc4c(c3)OCO4)ccc2O1`, for which the max activity is 3.24% [at 30 µM].

For the molecule `CC1CCN(c2ccc(C(=O)NCc3cccs3)cn2)CC1`, the max activity was 20.2% [at 8 µM].

With `COc1ccc(CN2C[C@@H](C)[C@H](OC)CN(C)C(=O)c3ccc(NC(=O)c4nc5ccccc5s4)cc3OC[C@H]2C)cc1`, the max activity was 13.2% [at 3.8 µM].

`COc1ccc(N(CCC(=O)NCCc2ccccc2)S(=O)(=O)c2ccc(C)cc2C)cc1`: the max activity was 24.7% [at 8 µM].

Regarding `Cc1ccc(CNC(=O)c2cccc3c2C(=O)c2ccc(N4CCC(C)CC4)cc2S3(=O)=O)cc1`, the max activity is -5.88% [at 0.5 µM].

`C[C@@H]1CN([C@@H](C)CO)C(=O)c2cccc(NC(=O)Nc3ccc4c(c3)OCO4)c2O[C@H]1CN(C)Cc1ccc(Cl)c(Cl)c1`: the max activity was -35% [at 18 µM].

Take `O=C(NCc1cccs1)Nc1cccc(Cl)c1`: the max activity is -20.3%.

With `C/C(=N\NC(=O)c1ccc(Cn2cc(Br)cn2)o1)c1ccc(NC(=O)c2ccoc2C)cc1`, the max activity was 18.3% [at 16 µM].

`Cc1cccc(-c2nnc(-c3cccc(NC(=O)Cc4cccs4)c3)o2)c1`: the max activity is 34.9%.

For the molecule `Cc1ccc(S(=O)(=O)Nc2cccc(-c3ccc(N4CCCCCC4)nn3)c2)c(C)c1`, the max activity was 27.4% [at 4.2 µM].

With `Cc1ccc(S(=O)(=O)Nc2cccc(-c3ccc(N4CCCCCC4)nn3)c2)cc1`, the max activity was 29.4% [at 4.2 µM].

Regarding `C[C@@H]1CN([C@@H](C)CO)S(=O)(=O)c2ccc(-c3ccc(F)cc3)cc2O[C@H]1CN(C)C(=O)C1CC1`, the max activity is -26.9%.

With `C[C@H]1CCCCO[C@H](CN(C)C(=O)Nc2ccc(F)cc2)[C@@H](C)CN([C@@H](C)CO)C(=O)c2cc(NC(=O)Nc3ccc4c(c3)OCO4)ccc2O1`, the max activity was -13.8% [at 8 µM].

As for `C[C@H]1CCCCO[C@@H](CN(C)Cc2ccncc2)[C@@H](C)CN([C@@H](C)CO)C(=O)c2cc(NC(=O)Nc3ccc4c(c3)OCO4)ccc2O1`, the max activity is -19.5%.

Regarding `C[C@@H]1CCCCO[C@@H](CN(C)Cc2ccncc2)[C@@H](C)CN([C@@H](C)CO)C(=O)c2cc(NC(=O)Nc3ccc4c(c3)OCO4)ccc2O1`, the max activity was 11%.

`C[C@H](CO)N1C[C@H](C)[C@@H](CN(C)Cc2ccc(-c3ccccc3)cc2)Oc2c(NC(=O)Nc3ccc4c(c3)OCO4)cccc2C1=O`: the max activity was -20.6%.

Regarding `C[C@H](CO)N1C[C@H](C)[C@H](CN(C)Cc2ccncc2)OCCCC[C@H](C)Oc2ccc(NC(=O)Nc3ccc4c(c3)OCO4)cc2C1=O`, the max activity is -10.9%.

Take `CCc1c(C(=O)Nc2ccc(C)c(C)c2)[nH]c(C)c1C(C)=O`: the max activity is 13.1% [at 4.2 µM].

Consider `O=C(CNc1ccc(Br)cc1)c1ccc(Br)s1`, for which the max activity was 12.9% [at 4.2 µM].

Take `COc1ccc2oc(C(=O)OCC(=O)Nc3ccc(C)c(S(=O)(=O)N4CCOCC4)c3)c(C)c2c1`: the max activity is 34.7%.

With `C[C@H](CO)N1C[C@H](C)[C@@H](CN(C)C(=O)Nc2ccc(F)cc2)OCCCC[C@H](C)Oc2ccc(NC(=O)Nc3ccc4c(c3)OCO4)cc2C1=O`, the max activity is 15.2% [at 8 µM].

`Cc1ccc(C(=O)Nc2nc(=O)n(C(=O)c3ccccc3C)s2)cc1`: the max activity was 38.3% [at 16 µM].

Turning to `Cc1ccc(-n2nc(C(=O)c3ccccc3)n3c(=O)cc(-c4ccccc4)nc23)cc1`, the max activity was 5.74% [at 16 µM].

Regarding `CC(C)c1ccc(NC(=O)C(c2ccccc2)N2CC(=O)Nc3ccccc32)cc1` (stereo not drawn), the max activity is 10.6%.

As to `C[C@H](CO)N1C[C@H](C)[C@@H](CN(C)C(=O)Nc2ccc3c(c2)OCO3)OCCCC[C@H](C)Oc2ccc(NC(=O)Nc3ccc4c(c3)OCO4)cc2C1=O`, the max activity is 12.8%.

Take `C[C@@H]1CN([C@@H](C)CO)C(=O)c2cc(NC(=O)Nc3ccc4c(c3)OCO4)ccc2O[C@@H](C)CCCCO[C@@H]1CN(C)C(=O)Nc1ccc2c(c1)OCO2`: the max activity is 18.2%.

For the molecule `C[C@@H]1CCCCO[C@@H](CN(C)C(=O)Nc2ccc3c(c2)OCO3)[C@H](C)CN([C@H](C)CO)C(=O)c2cc(NC(=O)Nc3ccc4c(c3)OCO4)ccc2O1`, the max activity was 17.2% [at 16 µM].

Consider `C[C@@H]1CN([C@@H](C)CO)C(=O)c2cc(NC(=O)Nc3ccc4c(c3)OCO4)ccc2O[C@H]1CN(C)C(=O)Nc1ccc(C(F)(F)F)cc1`, for which the max activity was -14.9%.

These data come from PubChem BioAssay AID651717 (Broad Institute, 2012).
